These compounds were tested on T1, YSK4. Details: concentration: 1 μM, replicates: in singlicate; n = 1.
T1 construct: gene MAP3K19
With `CN1CCN(Cc2cccc(-c3ccc4c(Nc5ccc(Oc6ccccc6)cc5)ccnc4c3)c2)CC1` [GW578342] the “%Inh” value was 0%. With `O=C(Nc1ccccc1F)NC1CCN(c2ccnc(Nc3ccc(F)cc3)n2)CC1` [GSK1379800] the “%Inh” value was 14%. With `Cl.c1ccc(-c2ccc3c(Nc4ccc5[nH]ncc5c4)ccnc3c2)nc1` [GW440137] the “%Inh” value was 51%. `CCn1c(-c2nonc2N)nc2c(C#CC(C)(C)O)nc(OC[C@H](N)c3ccccc3)cc21` [GSK943949] was tested, and the “%Inh” value was 100%. For `O=C(Nc1cccc(-c2nn3ccccc3c2-c2ccnc(Nc3cccc(C(F)(F)F)c3)n2)c1)c1c(F)cccc1F` [GSK292658], the “%Inh” value was 0%. With `Cn1cc(-c2ccc3c(c2)CCN3C(=O)Cc2cccc(F)c2)c2c(N)ncnc21` [GSK2603358] the “%Inh” value was 98.2%. With `COc1cc(Nc2nccc(N3CCC(NC(=O)c4cc5ccccc5s4)C3)n2)cc(OC)c1OC` (stereo not drawn) [GSK1379760] the “%Inh” value was 0%. With `COCCOCCOc1cc2ncc3c4ccc(C#N)cc4[nH]c3c2cc1OC` the “%Inh” value was 93.7%. In the case of `Cl.Cl.NCC(NC(=O)c1cc(-c2ccccc2)c(-c2ccnc3[nH]ccc23)s1)c1ccccc1` (stereo not drawn) [GSK1321561], the “%Inh” value is reported as 73%. `COc1cc(Nc2nccc(-c3c(-c4cccc(NC(=O)c5c(F)cccc5F)c4)nn4ncccc34)n2)cc(OC)c1OC` [GSK327238] was tested, and the “%Inh” value was 7%. `CN(C)S(=O)(=O)c1cc(-c2ccc3nccc(-c4cccc(S(N)(=O)=O)c4)c3c2)cnc1N` [GSK1669921] was tested, and the “%Inh” value was 93.3%. For `Cl.Cl.NCC(NCc1ccc(-c2ccnc3[nH]ccc23)s1)c1ccccc1` (stereo not drawn) [GSK1321565], the “%Inh” value was 99.3%.
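Also: KINOMEscan kinase panel screen.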
